In assay [1] the target is Acetylcholinesterase (Homo sapiens) (UniProt P22303). The assay can be described thus: Acetylcholinesterase (AChE) small molecule antagonists: enzyme-based qHTS assay (AID 1347397). Also: nearly all actives have a fitted effect of over 55% in size. Particulars: Potency: AChE enzyme activity inhibition; outcome: AChE enzyme activity inhibition. Summed up: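 First, recombinant human AChE (50 mU/mL as dispensed) received test compound or DMSO. Second, plates stood 30 min at room temperature. Third, DTNB and acetylthiocholine were added, followed by 10 min at room temperature and colorimetric detection.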
Background: In qHTS, concentration-response curves come from the screen itself.

Assay [2] has the same target. As to the kind of experiment: Acetylcholinesterase (AChE) small molecule antagonists: fluorescence cell-based qHTS assay (AID 1347398). Also: nearly all actives have a fitted effect of over 50% in size. Particulars: Potency: AChE activity; outcome: AChE activity. In short, it runs like this:
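Homogeneous quantitative HTS format. SH-SY5Y cells seeded at 2,000 per well settle overnight at 37 C. Compound pretreatment runs 30 min (37 C, 5% CO2); substrate/probe mix then reacts 40 min at RT before reading 490/520 nm.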

Inconclusive results are not listed. Entries that show only a call come without a potency. More than one record can exist for a structure, and the calls need not agree. Active and inactive are the calls of the source. Calls follow the shape of the full dose curve.
Potency is read from the fitted curve at half-maximal effect.

Acetylcholinesterase (Homo sapiens), sequence (P22303 whole entry, looked up): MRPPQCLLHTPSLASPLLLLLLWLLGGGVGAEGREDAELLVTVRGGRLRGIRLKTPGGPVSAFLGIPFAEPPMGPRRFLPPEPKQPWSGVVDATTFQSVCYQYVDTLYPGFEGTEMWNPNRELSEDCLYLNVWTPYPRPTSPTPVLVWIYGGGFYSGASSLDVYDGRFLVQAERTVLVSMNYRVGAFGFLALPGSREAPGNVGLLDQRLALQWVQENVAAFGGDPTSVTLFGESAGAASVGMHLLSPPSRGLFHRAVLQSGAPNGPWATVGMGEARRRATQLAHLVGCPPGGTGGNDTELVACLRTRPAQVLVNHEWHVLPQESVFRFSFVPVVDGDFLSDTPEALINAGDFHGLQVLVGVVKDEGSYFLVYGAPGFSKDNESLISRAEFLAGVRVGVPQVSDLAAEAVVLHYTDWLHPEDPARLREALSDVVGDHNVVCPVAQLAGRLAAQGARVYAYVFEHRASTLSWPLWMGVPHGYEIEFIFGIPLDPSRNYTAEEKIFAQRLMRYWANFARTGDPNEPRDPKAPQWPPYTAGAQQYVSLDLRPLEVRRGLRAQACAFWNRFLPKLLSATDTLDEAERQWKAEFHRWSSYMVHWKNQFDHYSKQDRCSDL

In the case of `CN(C)C(=O)C(CCN1CCC(O)(c2ccc(Cl)cc2)CC1)(c1ccccc1)c1ccccc1`, the Potency entry in assay [1] and in assay [2] was “inactive” throughout.
`CCCOCCC`: the Potency entry in assay [1] and in assay [2] was “inactive” in each case.
For the molecule `COC(=O)C1=C(C)NC(C)=C(C(=O)OC)C1c1ccccc1[N+](=O)[O-]`, the Potency entry in assay [1] and in assay [2] was “inactive” in each case.
With `O=S(=O)(O)CCCN1CCOCC1`, the Potency entry in assay [1] is “inactive”.
Turning to `N#[N+]c1ccc2c(S(=O)(=O)[O-])cccc2c1O`, the Potency entry in assay [1] and in assay [2] was “inactive” each time.
For `Nc1cc(Cl)c(N)c(Cl)c1`, the Potency entry in assay [1] is “inactive”. Besides, the Potency in assay [2] was 55.9 µM (active) and inactive.
As for `CCCCC1C(=O)N(c2ccccc2)N(c2ccccc2)C1=O`, the Potency entry in assay [1] and in assay [2] was “inactive” in each case.
In the case of `CCCC(=O)c1cc(O)c(O)cc1O`, the Potency entry in assay [1] and in assay [2] was “inactive” throughout.
As to `O=C(O)CC(=O)O`, the Potency entry in assay [1] and in assay [2] was “inactive” each time.
As to `CC(C)(C)NC(=O)[C@@H]1C[C@@H]2CCCC[C@@H]2CN1C[C@@H](O)[C@H](Cc1ccccc1)NC(=O)[C@H](CC(N)=O)NC(=O)c1ccc2ccccc2n1`, the Potency entry in assay [1] and in assay [2] was “inactive” each time.
On to `C[C@@H](N)C(=O)O`, for which the Potency result in assay [1] and in assay [2] was “inactive” each time.
`CN1CCN(C2=Nc3cc(Cl)ccc3Nc3ccccc32)CC1`: in assay [1], the Potency entry was “inactive”.
For the molecule `O=C(O)c1cc(=O)[nH]c(=O)[nH]1`, the Potency result in assay [1] and in assay [2] was “inactive” each time.
Consider `CN(C)C(=O)C1(N2CCCCC2)CCN(CC[C@@]2(c3ccc(Cl)c(Cl)c3)CN(C(=O)c3ccccc3)CCO2)CC1`, for which the Potency in assay [1] was 16.7 µM (active); in assay [2], 4.69 µM (active).
For `COC(=O)C1=C(C)NC(C)=C(C(=O)OCCN(C)Cc2ccccc2)C1c1cccc([N+](=O)[O-])c1` (stereo not given), in assay [1], the Potency result is “inactive”.
`N[C@@H](Cc1ccc(O)cc1)C(=O)O`: the activity change, negative = inhibition in assay [1] is -0.135% [at 10.5 µM] (inactive); in assay [2], 10.1% [at 10.5 µM] (inactive).
On to `CCOC(=O)c1c(N)sc2c1CCN(Cc1ccccc1)C2`, for which the Potency was 24.5 µM (active) in assay [1] and 12.3 µM (active) in assay [2].
The matching figures for `O=S(=O)(O)c1cc(O)c(O)c(S(=O)(=O)O)c1`: “inactive” and “inactive”.
With `CCC(COC(=O)CCS)(COC(=O)CCS)COC(=O)CCS`, the Potency result in assay [1] and in assay [2] was “inactive” throughout.
In the case of `NCc1ccccc1Sc1ccccc1CO`, the Potency result in assay [1] and in assay [2] was “inactive” in each case.
Turning to `COc1ccc(-c2nc3ccc(C4=NNC(=O)CC4C)cc3[nH]2)cc1` (stereo not given), the Potency entry in assay [1] was “inactive”.
As to `CN(C)CCCN1c2ccccc2Sc2ccc(C(F)(F)F)cc21`, the Potency result in assay [1] and in assay [2] was “inactive” each time.
With `CC(=O)OCC(=O)[C@@]1(O)CC[C@H]2[C@@H]3CCC4=CC(=O)C=C[C@]4(C)[C@H]3[C@@H](O)C[C@@]21C`, the Potency result in assay [1] and in assay [2] was “inactive” each time.
As for `O=C(O)[C@H](O)[C@@H](O)[C@H](O)[C@H](O)CO`, the Potency entry in assay [1] and in assay [2] was “inactive” each time.
Regarding `CCOC(=O)N1CCC(=C2c3ccc(Cl)cc3CCc3cccnc32)CC1`, the Potency result in assay [1] and in assay [2] was “inactive” throughout.
On to `Cc1ccc(Br)cc1`, for which the Potency entry in assay [1] and in assay [2] was “inactive” in each case.
As to `CCC(=O)OCCC(C)CCC=C(C)C` (stereo not given), the Potency entry in assay [1] and in assay [2] was “inactive” in each case.
For the molecule `NCCNCCNCCNCCN`, the Potency entry in assay [1] was “inactive”. Besides, the activity change, negative = inhibition in assay [2] was 0.135% [at 10.5 µM] (inactive).
As to `Brc1cc(Oc2cc(Br)c(Br)c(Br)c2Br)c(Br)c(Br)c1Br`, the Potency result in assay [1] and in assay [2] was “inactive” throughout.
As for `COc1ccc(OC)c(C(O)CNC(=O)CN)c1` (stereo not given), the Potency result in assay [1] and in assay [2] was “inactive” throughout.
For the molecule `c1ccc2c(c1)CCc1ccccc1N2`, the Potency result in assay [1] and in assay [2] was “inactive” each time.
For `C/C=C(\C)C(=O)OCCc1ccccc1`, the Potency entry in assay [1] and in assay [2] was “inactive” in each case.
